ID4 SMM: binds human ID4 protein on microarray | AID 624137 | P47928 | small molecule microarray, Flag-ID4 binding, fluorescence F/B | actives 1.2% (n = 31,000) | calls only; call rule not given here;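 further: a binder raises fluorescence above local background on the spot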
STK33 kin inh: blocks human STK33 kinase activity | Q9BYT3 | ADP-Glo luminescence, MBP substrate | inhibition, % at 12.5 µM | actives 0.44% (n = 27,000); in the data active means inhibition above about 20%; inconclusive means no clear call, values can overlap the other calls
Target sequence (Q9BYT3 whole entry, looked up): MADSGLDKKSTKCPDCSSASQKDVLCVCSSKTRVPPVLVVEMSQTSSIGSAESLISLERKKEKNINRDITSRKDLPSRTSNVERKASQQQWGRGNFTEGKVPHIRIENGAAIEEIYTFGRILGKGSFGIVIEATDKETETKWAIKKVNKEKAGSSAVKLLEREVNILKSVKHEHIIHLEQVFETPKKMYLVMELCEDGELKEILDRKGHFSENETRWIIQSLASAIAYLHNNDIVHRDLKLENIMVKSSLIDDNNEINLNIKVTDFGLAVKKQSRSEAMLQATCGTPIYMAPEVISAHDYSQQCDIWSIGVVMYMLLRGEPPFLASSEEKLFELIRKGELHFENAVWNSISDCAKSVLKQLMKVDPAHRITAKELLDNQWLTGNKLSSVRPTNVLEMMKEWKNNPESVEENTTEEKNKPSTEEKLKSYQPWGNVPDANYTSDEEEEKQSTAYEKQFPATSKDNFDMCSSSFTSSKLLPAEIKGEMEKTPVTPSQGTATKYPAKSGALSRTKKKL
p53 PUMA act: mutant p53 pathway reactivation. SW480 PUMA-promoter luciferase. activation, % at 9.98 µM. actives 1.5% (n = 28,000). AID 624151; in the data active means activation above about 52%; inconclusive means no clear call, values can overlap the other calls
Large screens that a line does not name were inactive. The list is not random: actives were taken first. Their share in the collection is about 2.1%.

COc1ccc(NC(=O)CSc2nnc(N)s2)c(OC)c1	none
CN(C(=O)c1ccn[nH]1)C1CC(C)(C)N(C)C(C)(C)C1	none (no result: STK33 kin inh)
Cc1ccc(C)c(OC(=O)CS(=O)c2ccccc2[N+](=O)[O-])c1 (stereo not given)	none
Cc1ccc(-n2c(=O)c3c4c(sc3n3c(SCC(=O)c5ccc(F)cc5)nnc23)CCCC4)cc1	none
O=C1N[C@@H](Cc2ccccc2)C(=O)N2[C@@H]1C[C@@H](C(=O)NCc1ccc(F)cc1)[C@H]2c1cccc(OCCO)c1	none (no result: ID4 SMM, p53 PUMA act)
CN(c1cccc(NC(=O)Cc2ccccc2[N+](=O)[O-])c1)S(C)(=O)=O	none
COc1ccc(/C=C/C(=O)CC(=O)/C=C/c2cccc(O)c2OC)cc1O	STK33 kin inh 123.2 (no result: ID4 SMM)
O=C1CC2(CCCC2)CC(=O)N1CCCCN1CCN(c2ncccn2)CC1	none (no result: p53 PUMA act)
Cc1cccc(NC(=O)CN(c2ccc(Br)c(C)c2)S(C)(=O)=O)c1	none
O=C1c2cccc3cccc(c23)C(=O)N1CCCSc1n[nH]c(-c2ccc(F)cc2)n1	p53 PUMA act 55.4
C[C@@H]1CN([C@H](C)CO)C(=O)Cc2cc(NC(=O)Cc3ccccc3)ccc2O[C@@H]1CN(C)C(=O)Nc1ccccc1	none
COc1ccc(C(=O)CSc2n[nH]c(-c3ccccc3)n2)cc1[N+](=O)[O-]	none
COc1ccc2nc(Sc3c([N+](=O)[O-])nc(C)n3Cc3ccccc3)[nH]c2c1	p53 PUMA act inconclusive
CN1CCN(C(=O)C2=C[C@@H](c3ccc4c(c3)OCO4)C[C@@H](OCCCCO)O2)CC1	ID4 SMM active (no result: STK33 kin inh, p53 PUMA act)
COC(=O)c1c2oc(c1C(=O)OC)C(=O)N[C@@H](Cc1ccccc1)Cn1cc(nn1)CNC(=O)[C@H](Cc1ccccc1)NC(=O)N[C@@H](CO)CC2	none (no result: STK33 kin inh, p53 PUMA act)
Cc1cccc(-n2c(SCC(=O)Nc3ccc(C)cc3Br)nnc2-c2ccncc2)c1	none
Cc1scc(C(=O)Nc2cccc(Cn3cccn3)c2)c1-c1ccccc1	ID4 SMM active
O=c1occ(CO)c(O)c1CN1CCc2ccccc2C1	none (no result: STK33 kin inh)
CC(=O)C(C#N)C(=O)Nc1cc(Br)ccc1Br (stereo not given)	STK33 kin inh 22
COc1ccc(NC(=O)Nc2cccc3c2O[C@H](CN(C)S(=O)(=O)c2ccc(Cl)cc2)[C@H](C)CN([C@@H](C)CO)C3=O)cc1	ID4 SMM active (no result: STK33 kin inh)
COc1ccc2oc(-c3cccc(NC(=O)COc4ccc(Cl)cc4)c3)nc2c1	p53 PUMA act 91.3
COc1cccc(NC(=O)N(C)C[C@@H]2Oc3ncc(/C=C/c4ccccc4)cc3C(=O)N([C@H](C)CO)C[C@@H]2C)c1	ID4 SMM active (no result: STK33 kin inh)
O=C(COc1ccc(Cl)cc1Br)NCc1ccccn1	p53 PUMA act 75.7
Cn1c2ccccc2c2nnc(SCCN3CCCCC3)nc21	ID4 SMM active
O=C(CSc1nc2ccccc2c(=O)n1-c1ccc(Br)cc1)Nc1cccc(F)c1	none
COc1ccc(C(=O)Nc2sc3c(c2C(=O)Nc2cccc(OC)c2)CCC3)cc1	p53 PUMA act 71
COc1cc(C(=O)Nc2cc(-c3nc4ncccc4o3)ccc2C)ccc1OCc1ccc(Cl)cc1	none
COc1cc(S(=O)(=O)n2cnc3ccccc32)c(OC)cc1Cl	none
COc1ccc(S(=O)(=O)N2CCN(Cc3ccc(OCCO)cc3)CC2)cc1	ID4 SMM active (no result: p53 PUMA act)
COC(=O)Cn1nnc(-c2nnn(COC(C)=O)c2-c2ccccc2)c1-c1ccccc1	none (no result: STK33 kin inh)
C[C@H]1CN([C@@H](C)CO)C(=O)c2cc(/C=C/c3ccccc3)cnc2O[C@H]1CN(C)C(=O)Nc1ccccc1F	none (no result: ID4 SMM, STK33 kin inh)
Cc1cc(F)c(Nc2ncnc3cc(OCc4ccccc4)ccc23)cc1O	none (no result: STK33 kin inh)
O=C(Nc1ccc(S(=O)(=O)Nc2ccccc2Oc2ccc(Cl)cc2Cl)cc1)C1CC1	none (no result: STK33 kin inh)
Cc1ccc(-c2noc(CSc3nnc(C)n3-c3cccc(C)c3)n2)cc1	none
COc1ccc(NC(=O)CCN2C(=O)c3ccccc3C2=O)cc1Cl	none
CC(=O)c1ccc(NC(=O)CSc2nc(C)cc(C)c2C#N)cc1	p53 PUMA act 140.1
O=C1CSC(=NC2CC2)N1Cc1cccs1	none (no result: ID4 SMM, p53 PUMA act)
COC(=O)c1ccccc1NC(=O)COc1ccc(Br)cc1C	none
COc1cc(O)c2c(=O)cc(-c3ccc(O)cc3)oc2c1	none (no result: ID4 SMM, p53 PUMA act)
CCc1ccc(OCC(=O)Nc2ccc(-c3nc4ccccc4o3)c(O)c2)cc1	p53 PUMA act 59.0
COc1ccc(OC(C)C(=O)Nc2ccncc2)cc1 (stereo not given)	none
COCCOC(=O)N1C(=O)[C@@]2(c3ccccc31)[C@H](c1ccccc1OCCO)N1[C@H](c3ccccc3)[C@H](c3ccccc3)OC(=O)[C@H]1[C@@H]2C(N)=O	ID4 SMM active (no result: p53 PUMA act)
Cc1noc(C)c1NC(=O)N(C)C[C@@H]1OCCCC[C@@H](C)Oc2ccc(NS(=O)(=O)c3cn(C)cn3)cc2C(=O)N([C@H](C)CO)C[C@H]1C	ID4 SMM active (no result: STK33 kin inh)
CCOC(=O)c1cnn(-c2ccccc2)c1NC(=O)C(C)(C)C	none (no result: ID4 SMM, p53 PUMA act)
COc1cccc(-c2cnc3c(c2)C(=O)N([C@@H](C)CO)C[C@@H](C)[C@@H](CN(C)Cc2cccnc2)O3)c1	none (no result: STK33 kin inh, p53 PUMA act)
COc1ccc(-c2cc(=O)c3c(O)c(OC)c(O)c(OC)c3o2)cc1	p53 PUMA act 58.5 (no result: ID4 SMM)
Cc1noc(C)c1NC(=O)N(C)C[C@@H]1OCCCC[C@H](C)Oc2ccc(NS(=O)(=O)c3cn(C)cn3)cc2C(=O)N([C@@H](C)CO)C[C@H]1C	none (no result: STK33 kin inh)
Cc1noc(C)c1NC(=O)N(C)C[C@@H]1OCCCC[C@@H](C)Oc2ccc(NS(=O)(=O)c3cccs3)cc2C(=O)N([C@@H](C)CO)C[C@H]1C	none (no result: STK33 kin inh)
Cc1sc(NC(=O)c2cc(-c3ccccn3)nc3ccccc23)c(C(=O)NC2CCCCC2)c1C	none
COc1cc(OC)cc(-c2nnc(SCc3cccc(C(=O)O)c3)o2)c1	none
O=C1Cc2c([nH]c3ccc([N+](=O)[O-])cc23)-c2ccccc2N1	STK33 kin inh 22.6 (no result: ID4 SMM, p53 PUMA act)
Cn1c(SCC(=O)Nc2ccc(Cl)cc2Cl)nnc1-c1ccc(Cl)cc1	none
CC1=CCC(C(=O)O)C(C(=O)Nc2ccccc2NC(=O)c2ccc(C(F)(F)F)cc2)C1 (stereo not given)	p53 PUMA act 108
O=[N+]([O-])c1ccc(O)c(C(c2c[nH]c3ccccc23)c2c[nH]c3ccccc23)c1	none
O=C(N[C@@H](Cc1ccccc1)Cn1cc(CN2C(=O)COC[C@H]2c2ccccc2)nn1)c1ccccc1	none (no result: STK33 kin inh, p53 PUMA act)
Cn1c(SCC(=O)Nc2cccc(F)c2)nnc1-c1ccc(Cl)cc1	none
O=C(CN1CCCCC1)Nc1sc2c(c1C(=O)Nc1ccc(Cl)cc1)CCC2	none
CC(=O)c1c(C)n(-c2ccc(C)cc2)c2ccc(OC(=O)CN3C(=O)c4ccccc4C3=O)cc12	none
CC(=O)c1ccc(NC(=O)CSc2nccn2C)cc1	p53 PUMA act 92.6
CC(C)n1cnc2c(NCc3ccccc3)nc(NCCO)nc21	STK33 kin inh 35, p53 PUMA act 92
CNC[C@@H]1Oc2ccc(NS(=O)(=O)c3cccs3)cc2CC(=O)N([C@H](C)CO)C[C@@H]1C	none
